Structures are written as SMILES. Records with an inconclusive call do not appear. The source made the active and inactive calls. Unless noted, calls follow the shape of the dose curve; as a rule, active = well fitted curve in the direction sought with a large enough effect in the repeat runs; inconclusive = weak or mixed curves; inactive = no such curve, though single readings can be large; an effect the other way counts as inactive or inconclusive.

Assay [1] in a line: qHTS assay to identify small molecule agonists of the vitamin D receptor (VDR) signaling pathway - cell viability counter screen (AID 743224). Also: nearly all actives have a fitted effect of over 50% in size. Also: potency is read from the fitted curve at half-maximal effect. In outline:
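Viability is measured in the same wells as the VDR-bla reporter assay: after 16 h compound treatment and 2 h substrate loading, CellTiter-Glo is added and luminescence read 30 min later.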

A short description of assay [2]: qHTS assay to identify small molecule agonists of the NFkB signaling pathway (AID 1159509; active = well fitted curve in the direction sought with a large enough effect in the signal ratio in the repeat runs, not every such curve was filed as active; the % refers to the signal ratio; also: series mostly up to about 61 µM). The essentials:
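After overnight attachment, reporter cells received test compounds, DMSO or positive controls and were incubated 5 hr at 37 C. FRET substrate was then added for 1.5 hr at room temperature before dual-emission fluorescence reading.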

Assay [3] is described as follows: qHTS assay to identify small molecule agonists of the NFkB signaling pathway - cell viability counter screen (AID 1159515; calls by dose curve; also: series mostly up to about 61 µM; nearly all actives have a fitted effect of over 55% in size). The essentials: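 Multiplexed viability readout: after the 5 hr compound exposure and 1.5 hr FRET substrate step, CellTiter-Glo reagent went into the same NFkB-bla ME-180 wells; ATP luminescence was measured after 30 min at room temperature.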
On the technique in general: qHTS replaces the single test concentration by a dilution series.

The nature of assay [4]: qHTS assay to identify small molecule agonists of the endoplasmic reticulum stress response signaling pathway (AID 1159516; active = well fitted activation curve with a large enough effect in the signal ratio in the repeat runs, not every such curve was filed as active; the % refers to the signal ratio). In outline:
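Tox21 10K library screened in quantitative HTS format on ESRE-bla HeLa cells, a beta-lactamase reporter under ER stress response element control; 5 hr treatment, FRET read.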

Assay [5] can be described thus: qHTS assay to identify small molecule agonists of the endoplasmic reticulum stress response signaling pathway - cell viability counter screen (AID 1159517; calls by dose curve; also: series mostly up to about 61 µM; nearly all actives have a fitted effect of over 50% in size). The essentials: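 Luminescence readout: CellTiter-Glo, 30 min RT, same wells as the ESRE-bla reporter read. HeLa ESRE-bla, 1,500 cells/well, o/n 37 C; cpd 5 hr 37 C/5% CO2.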
Assay [6] is described as follows: qHTS assay to identify small molecule antagonists of the retinoid-related orphan receptor gamma (ROR-gamma) signaling pathway - cell viability counter screen (AID 1159520). Also: nearly all actives have a fitted effect of over 50% in size. In outline: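 Tet-on ROR gamma CHO cells (1,000/well) were plated 4 hr, given compounds in DMSO for 2 hr at 37 C, then induced with 1 uM final doxycycline for 16 hr. Viability was read as ATP by CellTiter-Glo luminescence after 30 min.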

Assay [7] in a line: qHTS assay to identify small molecule agonists of the AP-1 signaling pathway - cell viability counter screen (AID 1159525; calls by dose curve; also: nearly all actives have a fitted effect of over 55% in size). The essentials:
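ME-180 AP-1-bla, 2500 cells/well, Opti-MEM + 0.5% dialyzed FBS; overnight 37 °C; cpd 15-pt titration, 5 h 37 °C; CellTiter-Glo 30 min RT; luminescence read; normalised to TOAB and DMSO controls.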

Assay [8] can be described thus: qHTS assay to identify small molecule agonists of the AP-1 signaling pathway (AID 1159526; calls by dose curve).
The target of assay [9] is Retinoic acid receptor RXR-alpha (Homo sapiens) (UniProt P19793). Description: qHTS assay to identify small molecule agonists of the RXR signaling pathway (AID 1159527; calls by dose curve; also: nearly all actives have a fitted effect of over 35% in size). The essentials: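 GeneBLAzer RXR-alpha-UAS-bla HEK 293T cells in 2% charcoal-stripped FBS medium were exposed to compounds for 16 hr at 37 C in agonist mode. Beta-lactamase reporter read as 460/530 nm FRET ratio after 2 hr substrate loading.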

Assay [10] is described as follows: qHTS assay to identify small molecule agonists of the RXR signaling pathway - cell viability counter screen (AID 1159529). Also: series mostly up to about 77 µM; nearly all actives have a fitted effect of over 50% in size. In outline:
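RXR-alpha-UAS-bla HEK 293T cells in medium with 2% charcoal-stripped FBS were pre-incubated 5 hr, then compound-treated 16 hr at 37 C. Viability was read by CellTiter-Glo luminescence in the same wells as the beta-lactamase assay, with tetraoctyl ammonium bromide as positive control.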

The nature of assay [11]: qHTS assay to identify small molecule antagonists of the retinoid acid receptor (RAR) signaling pathway - cell viability counter screen (AID 1159551). Also: nearly all actives have a fitted effect of over 35% in size. In outline: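 Cytotoxicity counter screen in C3RL4 cells: 6 h compound exposure with 1 uM retinol (final), viability from cellular ATP by luminescence.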
A short description of assay [12]: qHTS assay to identify small molecule antagonists of the retinoic acid receptor (RAR) signaling pathway (AID 1159552; also: nearly all actives have a fitted effect of over 50% in size). The essentials:
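Retinol signaling pathway inhibitors screened in C3RL4 RARE-luciferase reporter cells seeded overnight at 37 C, then compounds added with 1 uM (final) retinol as pathway substrate. After 6 hr at 37 C, luciferase luminescence read after 30 min at room temperature.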

Assay [13] in a line: qHTS assay to identify small molecule agonists of the retinoic acid receptor (RAR) signaling pathway (AID 1159553). In outline: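 Agonist activity was scored in C3RL4 cells bearing a retinoic acid response element luciferase construct. Cells were treated with compounds for 6 hr at 37 C, and luciferase signal was measured as luminescence.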
A short description of assay [14]: qHTS assay to identify small molecule antagonists of the vitamin D receptor (VDR) signaling pathway - cell viability counter screen (AID 743225). Also: nearly all actives have a fitted effect of over 50% in size. The essentials:
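VDR-UAS-bla HEK 293T cells were plated and incubated 4 h at 37C, then dosed with compound plus 3 nM (final) 1-alpha,25-dihydroxyvitamin D3 for 16 h. After the 2 h beta-lactamase read, viability in the same wells was read as CellTiter-Glo luminescence after 30 min at room temperature.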

The target of assay [15] is Nuclear receptor ROR-gamma (Homo sapiens) (UniProt P51449). Description: qHTS assay to identify small molecule antagonists of the retinoid-related orphan receptor gamma (ROR-gamma) signaling pathway (AID 1159521). In outline: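 Tet-on ROR-gamma CHO cells with ROR response element-luciferase reporter; compounds added 2 hr before 1 uM doxycycline induction, then 16 hr at 37 C. Antagonism scored as decreased ONE-Glo luminescence.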

Chain of Retinoic acid receptor RXR-alpha (Homo sapiens) (P19793 whole entry, looked up): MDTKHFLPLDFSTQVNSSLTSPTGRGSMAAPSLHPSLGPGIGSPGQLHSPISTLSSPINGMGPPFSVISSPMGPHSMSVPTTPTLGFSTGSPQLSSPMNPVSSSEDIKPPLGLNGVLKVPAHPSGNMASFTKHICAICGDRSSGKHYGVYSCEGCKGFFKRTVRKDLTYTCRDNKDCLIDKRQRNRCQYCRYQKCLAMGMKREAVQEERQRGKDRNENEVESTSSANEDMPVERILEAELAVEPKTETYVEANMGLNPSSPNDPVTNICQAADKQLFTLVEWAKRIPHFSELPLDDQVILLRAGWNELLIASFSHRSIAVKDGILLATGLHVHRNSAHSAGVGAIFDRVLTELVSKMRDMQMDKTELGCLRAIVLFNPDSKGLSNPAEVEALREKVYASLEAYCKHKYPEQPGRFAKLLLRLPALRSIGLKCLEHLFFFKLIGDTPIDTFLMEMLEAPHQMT

For the compound `CNC(=O)Oc1c(C(C)(C)C)cc(C)cc1C(C)(C)C`, the Potency entry in [1], in assay [5], in assay [6], in assay [7], in assay [9] and in assay [10] was “inactive” throughout. Besides, the Potency result in assay [11], in assay [12] and in assay [13] was “inactive” each time. Moreover, the result in assay [2], in [3], in assay [4] and in assay [8] was inactive.

For the compound `CCOC(=O)CP(=O)(OCC)OCC`, the Potency result in assay [1], in assay [5], in assay [6], in assay [15], in [10] and in assay [11] was “inactive” in each case. Besides, the call in [14], in assay [2], in assay [3], in assay [4] and in [8] was inactive.

For the compound `CC(C)(C)C(=O)C(Oc1ccc(Cl)cc1)n1cncn1` (configuration not stated), the Potency result in assay [1], in assay [5], in assay [6], in assay [15], in assay [10] and in assay [11] was “inactive” each time. Besides, the Potency result in [12] and in assay [13] was “inactive” each time. The compound was classed as inactive in assay [14], in assay [2], in assay [3], in assay [4] and in assay [8].

On to `CC(Cl)(Cl)[N+](=O)[O-]`, for which the Potency result in [1], in assay [5], in [6], in assay [7], in assay [9] and in assay [10] was “inactive” in each case. Besides, the Potency entry in assay [11], in assay [12] and in [13] was “inactive” throughout. Moreover, the compound was classed as inactive in [14], in assay [2], in assay [3], in [4] and in [8].

As for `N#CC(Cl)(Cl)Cl`, the Potency result in assay [1], in assay [5], in assay [6], in assay [7], in assay [9] and in assay [10] was “inactive” in each case. Moreover, the Potency entry in assay [11], in [12] and in assay [13] was “inactive” throughout. The result in assay [14], in [2], in assay [3], in [4] and in [8] was inactive.

In the case of `CC(C)[N+](=O)[O-]`, the Potency result in [1], in assay [5], in assay [6], in assay [7], in assay [9] and in assay [10] was “inactive” throughout. Also, the Potency result in assay [11] and in assay [13] was “inactive” in each case. Moreover, the result in assay [14], in [2], in assay [3], in [4] and in [8] was inactive.

For `CCOC(=O)/C=C(C)/C=C/C[C@@H](C)CCCC(C)C`, in [1], the Potency was 34.7 µM (active). Moreover, the compound was called inactive in assay [14], in [2], in [3], in [4] and in [8]. Moreover, the Potency result in [5], in assay [6], in assay [7], in assay [9], in [10] and in assay [11] was “inactive” each time. In [13], the Potency result is “inactive”.

As to `CCOP(=S)(Oc1cnc(C(C)(C)C)nc1)OC(C)C` (configuration not stated), the call in assay [14], in assay [2], in [3] and in assay [4] was inactive. Further, the Potency entry in assay [5], in [6], in assay [15], in [9], in assay [11] and in assay [13] was “inactive” each time.

Regarding `Clc1ccccc1N1CCNCC1`, the Potency result in assay [1], in [5], in assay [6], in assay [7], in assay [9] and in assay [10] was “inactive” in each case. The Potency entry in assay [11] and in assay [13] was “inactive” in each case. For the same compound, the compound was classed as inactive in assay [14], in assay [2], in assay [3], in [4] and in [8].

In the case of `C[N+](C)=CCl`, the Potency entry in [1], in assay [6], in [7], in assay [9], in assay [10] and in [11] was “inactive” in each case. Besides, the Potency entry in assay [12] and in assay [13] was “inactive” in each case. Besides, the result in assay [14], in [2], in [3], in [4] and in assay [8] was inactive.
